Test results published in PubChem BioAssay AID1159580 (chemical genetic matrix, 2015).
About 2,000 (36%) of roughly 5,500 compounds were called active. Inconclusive results (about 18%) are left out. No stated cut-off is given here; in the data, active means normalized growth mostly below about 0.91 (no sharp cut-off); inconclusive means no clear call, values can overlap the other calls; inactive means mostly above about 0.92. This is one part of the list.

Experiment: chemical genetic growth profiling, strain panel (AID 1159580);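 further: tested at 20 µM; growth read once vehicle control cultures reached saturation at 30 °C; 1 = growth at the plate median or of vehicle wells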
Conditions: S. cerevisiae deletion strains, growth OD
[1] = locus YAR019C, strain CDC15, stronger effect = lower value
[2] = locus YBL105C, strain PKC1, stronger effect = lower value
[3] = locus YBR135W, strain CKS1, stronger effect = lower value
[4] = locus YBR136W, strain MEC1, stronger effect = lower value
[5] = locus YBR160W, strain CDC28, stronger effect = lower value
[6] = locus YDL017W, strain CDC7, stronger effect = lower value
[7] = locus YDL028C, strain MPS1, stronger effect = lower value
[8] = locus YDL101C, strain DUN1, stronger effect = lower value
[9] = locus YDL108W, strain KIN28, stronger effect = lower value
[10] = locus YDL132W, strain cdc53, stronger effect = lower value
[11] = locus YDL214C, strain PRR2, stronger effect = lower value
[12] = locus YDR052C, strain DBF4, stronger effect = lower value
[13] = locus YDR054C, strain cdc34, stronger effect = lower value
[14] = locus YDR226W, strain ADK1, stronger effect = lower value
[15] = locus YDR477W, strain SNF1, stronger effect = lower value
[16] = locus YER123W, strain YCK3, stronger effect = lower value
[17] = locus YER133W, strain GLC7, stronger effect = lower value
[18] = locus YFL009W, strain cdc4, stronger effect = lower value
[19] = locus YFL029C, strain CAK1, stronger effect = lower value
[20] = locus YFR003C, strain YPI1, stronger effect = lower value
[21] = locus YFR019W, strain FAB1, stronger effect = lower value
[22] = locus YFR028C, strain CDC14, stronger effect = lower value
[23] = locus YGR040W, strain KSS1, stronger effect = lower value
[24] = locus YGR052W, strain FMP48, stronger effect = lower value
[25] = locus YGR092W, strain DBF2, stronger effect = lower value
[26] = locus YHR030C, strain SLT2, stronger effect = lower value
[27] = locus YHR079C, strain IRE1, stronger effect = lower value
[28] = locus YHR082C, strain KSP1, stronger effect = lower value
[29] = locus YHR205W, strain SCH9, stronger effect = lower value
[30] = locus YIL147C, strain SLN1, stronger effect = lower value
[31] = locus YJL095W, strain BCK1, stronger effect = lower value
[32] = locus YJL128C, strain PBS2, stronger effect = lower value
[33] = locus YJL157C, strain FAR1, stronger effect = lower value
[34] = locus YJR016C, strain ILV3, stronger effect = lower value
[35] = locus YJR066W, strain TOR1 (second series), stronger effect = lower value
[36] = locus YJR066W, strain TOR1, stronger effect = lower value
[37] = locus YKL048C, strain ELM1, stronger effect = lower value
[38] = locus YKL067W, strain YNK1, stronger effect = lower value
[39] = locus YKL101W, strain HSL1, stronger effect = lower value
[40] = locus YKL193C, strain SDS22, stronger effect = lower value
[41] = locus YKL203C, strain TOR2, stronger effect = lower value
[42] = locus YLR113W, strain HOG1, stronger effect = lower value
[43] = locus YLR133W, strain CKI1, stronger effect = lower value
[44] = locus YLR403W, strain SFP1, stronger effect = lower value
[45] = locus YML070W, strain DAK1, stronger effect = lower value
[46] = locus YMR001C, strain CDC5, stronger effect = lower value
[47] = locus YMR205C, strain PFK2 (second series), stronger effect = lower value
[48] = locus YMR277W, strain FCP1, stronger effect = lower value
[49] = locus YNL006W, strain LST8, stronger effect = lower value
[50] = locus YNL020C, strain ARK1, stronger effect = lower value
[51] = locus YNL161W, strain CBK1, stronger effect = lower value
[52] = locus YNL183C, strain NPR1, stronger effect = lower value
[53] = locus YNL207W, strain RIO2, stronger effect = lower value
[54] = locus YNL222W, strain SSU72, stronger effect = lower value
[55] = locus YNL307C, strain MCK1 (second series), stronger effect = lower value
[56] = locus YOL078W, strain AVO1, stronger effect = lower value
[57] = locus YOL136C, strain PFK27, stronger effect = lower value
[58] = locus YOR061W, strain CKA2, stronger effect = lower value
[59] = locus YOR119C, strain RIO1, stronger effect = lower value
[60] = locus YOR231W, strain MKK1, stronger effect = lower value
[61] = locus YOR329C, strain SCD5, stronger effect = lower value
[62] = locus YPL031C, strain PHO85, stronger effect = lower value
[63] = locus YPL153C, strain RAD53, stronger effect = lower value
[64] = locus YPL204W, strain HRR25, stronger effect = lower value
[65] = locus YPL209C, strain IPL1, stronger effect = lower value
[66] = locus YPL256C, strain CLN2, stronger effect = lower value
[67] = locus YPR025C, strain CCL1, stronger effect = lower value
[68] = locus YPR106W, strain ISR1, stronger effect = lower value
[69] = locus YPR111W, strain DBF20, stronger effect = lower value
[70] = strain NNK1, stronger effect = lower value
[71] = strain TSCII, stronger effect = lower value

Measured: normalized growth

CCOC(=O)C(O)(c1ccc(NC(=O)c2ccc(Cl)c(Cl)c2)cc1)C(F)(F)F (stereo not drawn)
inactive: [1] 0.998 | [2] 0.988 | [3] 1 | [4] 0.989 | [5] 0.996 | [6] 0.997 | [7] 0.993 | [8] 0.994 | [9] 0.997 | [10] 0.997 | [11] 0.874 | [12] 0.996 | [13] 0.991 | [14] 0.992 | [15] 0.92 | [16] 0.859 | [17] 0.926 | [18] 0.99 | [19] 0.992 | [20] 0.999 | [21] 0.933 | [22] 1 | [23] 0.915 | [24] 0.979 | [25] 0.892 | [26] 0.962 | [27] 0.953 | [28] 0.967 | [29] 0.928 | [30] 0.986 | [31] 1.01 | [32] 0.946 | [33] 0.913 | [34] 0.988 | [35] 0.914 | [36] 0.994 | [37] 0.953 | [38] 0.935 | [39] 0.901 | [40] 1 | [41] 0.994 | [42] 0.977 | [43] 0.939 | [44] 0.94 | [45] 0.886 | [46] 0.997 | [47] 0.941 | [48] 1 | [49] 0.986 | [50] 0.919 | [51] 0.99 | [52] 1.02 | [53] 0.992 | [54] 0.994 | [55] 0.91 | [56] 1 | [57] 0.895 | [58] 0.911 | [59] 0.957 | [60] 0.977 | [61] 1 | [62] 0.896 | [63] 0.912 | [64] 0.922 | [65] 0.996 | [66] 0.976 | [67] 1 | [68] 0.988 | [69] 0.986 | [70] 0.987 | [71] 0.993

CCOC(=O)C(NC(=O)c1cccc(Cl)c1)(Nc1nc2ccccc2s1)C(F)(F)F (stereo not drawn)
active: [26] 0.796 | [42] 0.823
inactive: [1] 0.967 | [2] 0.957 | [3] 0.956 | [4] 0.96 | [5] 0.967 | [6] 0.962 | [7] 0.961 | [8] 0.973 | [9] 0.963 | [10] 0.952 | [11] 0.927 | [12] 0.955 | [13] 0.952 | [14] 0.956 | [15] 0.917 | [16] 0.906 | [17] 0.9 | [18] 0.954 | [19] 0.975 | [20] 0.957 | [21] 0.955 | [22] 0.963 | [23] 0.926 | [24] 0.943 | [25] 0.996 | [27] 1 | [28] 0.989 | [29] 1.01 | [30] 0.955 | [31] 0.98 | [32] 0.949 | [33] 0.915 | [34] 0.963 | [35] 0.949 | [36] 1.02 | [37] 0.937 | [38] 0.94 | [39] 0.929 | [40] 0.964 | [41] 1.01 | [43] 0.935 | [44] 1.02 | [45] 0.914 | [46] 0.967 | [47] 0.941 | [48] 0.964 | [49] 0.966 | [50] 0.931 | [51] 0.96 | [52] 1.07 | [53] 0.961 | [54] 0.968 | [55] 0.916 | [56] 0.962 | [57] 0.924 | [58] 0.939 | [59] 0.992 | [60] 0.967 | [61] 0.964 | [62] 0.917 | [63] 0.927 | [64] 0.913 | [65] 0.962 | [66] 0.894 | [67] 0.966 | [68] 0.962 | [69] 0.958 | [70] 0.971 | [71] 0.962

COc1ccccc1NC(=S)NCCc1ccc(OC)c(OC)c1
inactive: locus YAL013W, strain DEP1, stronger effect = lower value 0.997 | locus YBR229C, strain ROT2, stronger effect = lower value 1 | [8] 1.05 | locus YDR150W, strain NUM1, stronger effect = lower value 1.02 | locus YEL061C, strain CIN8, stronger effect = lower value 0.998 | locus YGR078C, strain PAC10, stronger effect = lower value 0.998 | [26] 0.979 | locus YHR087W, strain rtc3, stronger effect = lower value 1.02 | locus YJR043C, strain POL32, stronger effect = lower value 0.982 | locus YJR075W, strain HOC1, stronger effect = lower value 0.991 | locus YLR039C, strain RIC1, stronger effect = lower value 0.91 | locus YLR058C, strain SHM2 (second series), stronger effect = lower value 0.99 | locus YLR085C, strain ARP6, stronger effect = lower value 0.942 | locus YLR262C, strain YPT6, stronger effect = lower value 0.954 | locus YML094W, strain GIM5, stronger effect = lower value 1.1 | locus YMR219W, strain ESC1, stronger effect = lower value 0.999 | locus YMR263W, strain SAP30, stronger effect = lower value 0.989 | locus YNL153C, strain GIM3, stronger effect = lower value 1.02 | locus YNL298W, strain CLA4 (second series), stronger effect = lower value 0.952 | locus YNL322C, strain KRE1, stronger effect = lower value 0.997 | locus YNR030W, strain Alg12, stronger effect = lower value 1.02 | locus YPL055C, strain LGE1, stronger effect = lower value 1.03 | locus YPL241C, strain CIN2, stronger effect = lower value 0.927 | locus YPR135W, strain CTF4, stronger effect = lower value 1.04

S=C(NCCc1csc2ccccc12)Nc1ccc(Cl)cc1
active: [26] 0.5 | [29] 0.566 | [42] 0.536 | [66] 0.667
inactive: [1] 0.923 | [2] 0.945 | [3] 0.945 | [4] 0.944 | [5] 0.956 | [6] 0.952 | [7] 0.942 | [8] 0.962 | [9] 0.95 | [10] 0.944 | [11] 0.797 | [12] 0.96 | [13] 0.931 | [14] 0.951 | [15] 0.815 | [16] 0.719 | [17] 0.816 | [18] 0.944 | [19] 0.9 | [20] 0.953 | [21] 0.934 | [22] 0.945 | [23] 0.819 | [24] 0.795 | [25] 0.735 | [27] 0.786 | [28] 0.721 | [30] 0.938 | [31] 0.677 | [32] 0.872 | [33] 0.863 | [34] 0.945 | [35] 0.759 | [36] 0.727 | [37] 0.914 | [38] 0.828 | [39] 0.787 | [40] 0.943 | [41] 0.886 | [43] 0.797 | [44] 0.752 | [45] 0.808 | [46] 0.946 | [47] 0.84 | [48] 0.941 | [49] 0.96 | [50] 0.795 | [51] 0.952 | [52] 0.754 | [53] 0.937 | [54] 0.952 | [55] 0.729 | [56] 0.945 | [57] 0.8 | [58] 0.811 | [59] 0.867 | [60] 0.789 | [61] 0.952 | [62] 0.768 | [63] 0.775 | [64] 0.809 | [65] 0.946 | [67] 0.945 | [68] 0.936 | [69] 0.917 | [70] 0.914 | [71] 0.922

S=C(NCc1cccs1)Nc1cc(Cl)cc(Cl)c1
inactive: [1] 0.942 | [2] 0.947 | [3] 0.936 | [4] 0.945 | [5] 0.944 | [6] 0.955 | [7] 0.944 | [8] 0.979 | [9] 0.947 | [10] 0.962 | [11] 0.912 | [12] 0.96 | [13] 0.967 | [14] 0.955 | [15] 0.894 | [16] 0.848 | [17] 0.867 | [18] 0.928 | [19] 0.936 | [20] 0.948 | [21] 0.95 | [22] 0.959 | [23] 0.891 | [24] 0.964 | [25] 0.739 | [26] 0.988 | [27] 0.961 | [28] 0.901 | [29] 0.946 | [30] 0.949 | [31] 0.958 | [32] 0.892 | [33] 0.879 | [34] 0.948 | [35] 0.874 | [36] 0.917 | [37] 0.953 | [38] 0.902 | [39] 0.923 | [40] 0.937 | [41] 0.944 | [42] 0.912 | [43] 0.931 | [44] 0.898 | [45] 0.883 | [46] 0.941 | [47] 0.918 | [48] 0.934 | [49] 0.944 | [50] 0.906 | [51] 0.946 | [52] 0.928 | [53] 0.928 | [54] 0.93 | [55] 0.935 | [56] 0.934 | [57] 0.897 | [58] 0.872 | [59] 0.936 | [60] 1.01 | [61] 0.949 | [62] 0.865 | [63] 0.862 | [64] 0.878 | [65] 0.942 | [66] 0.961 | [67] 0.949 | [68] 0.948 | [69] 0.952 | [70] 0.959 | [71] 0.936
